{"source": "the supplement of paper PMC10338343", "key": {"[1]": {"test_system": "MILI (PIWIL2) piRISC loaded with L1MC piRNA (26 nt)", "assay": "pre-steady-state target cleavage rate (min^-1); guide: L1MC piRNA 5'p-UAACUAAAUACUAUGCAAGCUGUAGG; higher = faster piRNA-guided slicing of the target", "details": "auxiliary factor: 500 nM mouse GTSF1", "how_it_was_run": "(§1)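 The method was Cleave-'n-Seq, in which uncleaved targets from a transcribed, DNA-blocked target RNA library were sequenced after exposure to active affinity-purified piRISC carrying one synthetic guide, with or without GTSF1 partner protein. Reactions contained 0.1 nM library, 1 nM piRISC and, where present, 500 nM GTSF1 in HEPES–potassium acetate buffer at 33 °C for 0–8 or 0–960 min. Reads were normalised to depth and to weakly complementary targets, three trials were pooled, and k3 was capped at 0.0001 min^-1. The pre-steady-state cleavage rate came from a burst-and-steady-state fit.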"}, "[2]": {"test_system": "EfPiwi piRISC loaded with L1MC piRNA (26 nt)", "assay": "pre-steady-state target cleavage rate (min^-1); auxiliary factor: 500 nM Ephydatia muelleri Gtsf1; guide: L1MC piRNA 5'p-UAACUAAAUACUAUGCAAGCUGUAGG; MIWI and MILI are mouse PIWI proteins and EfPiwi is from a freshwater sponge; tags in brackets are library labels; higher = faster piRNA-guided slicing of the target", "how_it_was_run": "as §1"}}, "note": "± gives the standard deviation.", "data": [{"sequence": "UCCUCCUACAGCUUGCAUAUUAUUUAGUUA", "values": [{"measurement": "pre-steady-state target cleavage rate", "setting": "[1]", "value": "0.0824 ± 0.011"}, {"measurement": "pre-steady-state target cleavage rate", "setting": "[2]", "value": "0.0783 ± 0.025"}]}, {"sequence": "UCCUCCUACAGCUUGCAUAGAAUUUACAAA", "values": [{"measurement": "pre-steady-state target cleavage rate", "setting": "[1]", "value": "0.0431 ± 0.015"}, {"measurement": "pre-steady-state target cleavage rate", "setting": "[2]", "value": "0.00295 ± 0.0029"}]}, {"sequence": "UCCUCCUACAGCUUGCAUAGUUUAUAGUUA", "values": [{"measurement": "pre-steady-state target cleavage rate", "setting": "[1]", "value": "0.0469 ± 0.011"}, {"measurement": "pre-steady-state target cleavage rate", "setting": "[2]", "value": "0.00613 ± 0.0033"}]}, {"sequence": "UCCUCCUACACCUUGCAUAGUAUUAAGUUA", "values": [{"measurement": "pre-steady-state target cleavage rate", "setting": "[1]", "value": "0.178 ± 0.036"}, {"measurement": "pre-steady-state target cleavage rate", "setting": "[2]", "value": "0.00451 ± 0.0025"}]}, {"sequence": "UCCUGGUACAGCUUGCAUAGUAUUUUGAAA", "values": [{"measurement": "pre-steady-state target cleavage rate", "setting": "[1]", "value": "0.06 ± 0.022"}, {"measurement": "pre-steady-state target cleavage rate", "setting": "[2]", "value": "0.00282 ± 0.0028"}]}, {"sequence": "UCCUGGAACUGCUUGCAUAGUAUUUAGAAA", "values": [{"measurement": "pre-steady-state target cleavage rate", "setting": "[1]", "value": "0.103 ± 0.019"}, {"measurement": "pre-steady-state target cleavage rate", "setting": "[2]", "value": "0.00485 ± 0.0026"}]}, {"sequence": "UCCUCCUACAGCUUGCAUAGUAAUUAGAAA", "values": [{"measurement": "pre-steady-state target cleavage rate", "setting": "[1]", "value": "0.127 ± 0.032"}, {"measurement": "pre-steady-state target cleavage rate", "setting": "[2]", "value": "0.00474 ± 0.0026"}]}, {"sequence": "UCCUGCUACAGCUUGCAUACUAUUUACUUA", "values": [{"measurement": "pre-steady-state target cleavage rate", "setting": "[1]", "value": "0.0359 ± 0.011"}, {"measurement": "pre-steady-state target cleavage rate", "setting": "[2]", "value": "0.00325 ± 0.0023"}]}, {"sequence": "UCCUGGUACAGCUAGCAUAGUAUUUAGAUA", "values": [{"measurement": "pre-steady-state target cleavage rate", "setting": "[1]", "value": "0.0905 ± 0.022"}, {"measurement": "pre-steady-state target cleavage rate", "setting": "[2]", "value": "0.00618 ± 0.0029"}]}, {"sequence": "UCCUGGAACAGCUUGCAUAGUAUUUUCUUA", "values": [{"measurement": "pre-steady-state target cleavage rate", "setting": "[1]", "value": "0.0439 ± 0.014"}, {"measurement": "pre-steady-state target cleavage rate", "setting": "[2]", "value": "0.00388 ± 0.0027"}]}, {"sequence": "UCCUGCAACAGCUUGCAUAGUAUUUUCAAA", "values": [{"measurement": "pre-steady-state target cleavage rate", "setting": "[1]", "value": "0.104 ± 0.027"}, {"measurement": "pre-steady-state target cleavage rate", "setting": "[2]", "value": "0.00269 ± 0.0017"}]}, {"sequence": "UCCUGCAACAGCUUGCAUAGUAUUUACAAA", "values": [{"measurement": "pre-steady-state target cleavage rate", "setting": "[1]", "value": "0.232 ± 0.053"}, {"measurement": "pre-steady-state target cleavage rate", "setting": "[2]", "value": "0.00305 ± 0.0022"}]}, {"sequence": "UCCUGGAACAGCUUGCUUAGUAUUUAGAUA", "values": [{"measurement": "pre-steady-state target cleavage rate", "setting": "[1]", "value": "0.176 ± 0.017"}, {"measurement": "pre-steady-state target cleavage rate", "setting": "[2]", "value": "0.00448 ± 0.0027"}]}, {"sequence": "UCCUGGUACAGCUUGCAUAGUAUUUUGAUA", "values": [{"measurement": "pre-steady-state target cleavage rate", "setting": "[1]", "value": "0.0966 ± 0.025"}, {"measurement": "pre-steady-state target cleavage rate", "setting": "[2]", "value": "0.00381 ± 0.0026"}]}, {"sequence": "UCCUCCUACAGCUUGCAUAGUAUUAGUUA", "values": [{"measurement": "pre-steady-state target cleavage rate", "setting": "[1]", "value": "0.273 ± 0.024"}, {"measurement": "pre-steady-state target cleavage rate", "setting": "[2]", "value": "0.00402 ± 0.0027"}]}, {"sequence": "UCCUGCUACAGCAUGCAUAGAAUUUAGUUA", "values": [{"measurement": "pre-steady-state target cleavage rate", "setting": "[1]", "value": "0.0922 ± 0.021"}, {"measurement": "pre-steady-state target cleavage rate", "setting": "[2]", "value": "0.00243 ± 0.002"}]}, {"sequence": "UCCUGGUUCAGCUUCCAUAGUAUUUAGUUA", "values": [{"measurement": "pre-steady-state target cleavage rate", "setting": "[1]", "value": "0.0301 ± 0.012"}, {"measurement": "pre-steady-state target cleavage rate", "setting": "[2]", "value": "0.00303 ± 0.0021"}]}, {"sequence": "UCCUGCUACAGCUUGCAUAGAAUUUAGAAA", "values": [{"measurement": "pre-steady-state target cleavage rate", "setting": "[1]", "value": "0.0373 ± 0.015"}, {"measurement": "pre-steady-state target cleavage rate", "setting": "[2]", "value": "0.00251 ± 0.0016"}]}, {"sequence": "UCCUGGAUGACCUUGCAUAGUAUUUAGAUA", "values": [{"measurement": "pre-steady-state target cleavage rate", "setting": "[1]", "value": "0.115 ± 0.034"}, {"measurement": "pre-steady-state target cleavage rate", "setting": "[2]", "value": "0.00355 ± 0.0027"}]}, {"sequence": "UCCUGGAUGUCCUUGCAUAGUAUUUGAGUUA", "values": [{"measurement": "pre-steady-state target cleavage rate", "setting": "[1]", "value": "0.169 ± 0.043"}, {"measurement": "pre-steady-state target cleavage rate", "setting": "[2]", "value": "0.00517 ± 0.0037"}]}, {"sequence": "UCCUGCUACAGCUUGCAUAGUAAUUACUUA", "values": [{"measurement": "pre-steady-state target cleavage rate", "setting": "[1]", "value": "0.057 ± 0.017"}, {"measurement": "pre-steady-state target cleavage rate", "setting": "[2]", "value": "0.0026 ± 0.0026"}]}, {"sequence": "UCCUGCUACAGCUUGCAUAGUAUUUUGUAA", "values": [{"measurement": "pre-steady-state target cleavage rate", "setting": "[1]", "value": "0.107 ± 0.032"}, {"measurement": "pre-steady-state target cleavage rate", "setting": "[2]", "value": "0.00356 ± 0.0022"}]}, {"sequence": "UCCUGGAUGUGCUUGCAUAGCAUUUAGUUA", "values": [{"measurement": "pre-steady-state target cleavage rate", "setting": "[1]", "value": "0.0436 ± 0.012"}, {"measurement": "pre-steady-state target cleavage rate", "setting": "[2]", "value": "0.00505 ± 0.0018"}]}, {"sequence": "UCCUGCUACAGCUUGCAGUAGUAUUUAGUUA", "values": [{"measurement": "pre-steady-state target cleavage rate", "setting": "[1]", "value": "0.00973 ± 0.0053"}, {"measurement": "pre-steady-state target cleavage rate", "setting": "[2]", "value": "0.0051 ± 0.0024"}]}, {"sequence": "UCCUGGAUCAGCUUGCAUAGUAAUUAGAAA", "values": [{"measurement": "pre-steady-state target cleavage rate", "setting": "[1]", "value": "0.0807 ± 0.02"}, {"measurement": "pre-steady-state target cleavage rate", "setting": "[2]", "value": "0.00582 ± 0.0028"}]}, {"sequence": "UCCUGGAUCAGCAUGCAUAGUAUUUACAAA", "values": [{"measurement": "pre-steady-state target cleavage rate", "setting": "[1]", "value": "0.0991 ± 0.019"}, {"measurement": "pre-steady-state target cleavage rate", "setting": "[2]", "value": "0.00615 ± 0.0038"}]}, {"sequence": "UCCUGCUACAGCUUGCAAUAGUAUUUAGUUA", "values": [{"measurement": "pre-steady-state target cleavage rate", "setting": "[1]", "value": "0.0355 ± 0.0093"}, {"measurement": "pre-steady-state target cleavage rate", "setting": "[2]", "value": "0.006 ± 0.0018"}]}, {"sequence": "UCCUGGAUGUGCAAGCAUAGUAUUUAGAAA", "values": [{"measurement": "pre-steady-state target cleavage rate", "setting": "[1]", "value": "0.0135 ± 0.0052"}, {"measurement": "pre-steady-state target cleavage rate", "setting": "[2]", "value": "0.00423 ± 0.0039"}]}, {"sequence": "UCCUGGAACAGCUUGCAUAGUUUUUAGUAA", "values": [{"measurement": "pre-steady-state target cleavage rate", "setting": "[1]", "value": "0.0664 ± 0.015"}, {"measurement": "pre-steady-state target cleavage rate", "setting": "[2]", "value": "0.00724 ± 0.0029"}]}, {"sequence": "UCCUGCUACAGCUUGCAUAGAUUUUACAAA", "values": [{"measurement": "pre-steady-state target cleavage rate", "setting": "[1]", "value": "0.00852 ± 0.0044"}, {"measurement": "pre-steady-state target cleavage rate", "setting": "[2]", "value": "0.00292 ± 0.0018"}]}]}
